Assay outcomes from PubChem BioAssay.
Sampled rows, rich in hits. Any-hit rate of the full collection: about 3.8%.
VDR inh = Inhibitors of the vitamin D receptor (VDR): qHTS. 0.93% of 400,000 active. Potency, µM, for inactives: max response, negative = inhibition, actives largely listed as inhibitors. AID 504847, 2011. VDR-SRC2-3 peptide fluorescence polarization, 2 h
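After 23 nl compound addition and a short centrifugation, plates sat for 2 hours at ambient temperature; polarization of fluorescence then indicated loss of VDR binding to peptide SRC2-3.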
GCN5L2 inh = qHTS Assay for Inhibitors of GCN5L2; Histone acetyltransferase KAT2A (Homo sapiens), Q92830; GCN5L2 HAT assay, ThioGlo1 CoA-SH fluorescence; Potency, µM (doses to about 58.9 µM), inactives show at the highest dose activity change, negative = inhibition, most hits filed as inhibitors; 0.21% of 390,000 active
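Preincubate 20nM GCN5L2 with compound 15 min, RT → add 50uM ThioGlo1 + 75uM H3(1-25) + 70uM acetyl-CoA → read fluorescence 0 and 20 min. Primary qHTS; fluorescent artifacts likely.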
Sfp PPTase inh = qHTS Assay for Inhibitors of Bacillus subtilis Sfp phosphopantetheinyl transferase (PPTase). 4'-phosphopantetheinyl transferase ffp (Bacillus subtilis), Q9F4F7. Biochemical Sfp PPTase activity, qHTS. Potency, µM, for inactives: largest response in the series, negative = inhibition, actives largely listed as inhibitors. 3.5% of 310,000 active. AID 1490, 2009;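 also: the enzyme is Sfp with the accession as filed and its product quenches rhodamine fluorescence; 0% = enzyme reaction without inhibitor and -100% = no enzyme wells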
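Compounds were incubated with enzyme (final 15 nM) for 15 min at room temperature before substrate addition started the reaction. Fluorescence at 525 nm excitation, 598 nm emission was recorded immediately and after 30 minutes.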
GLS inhibitor = qHTS for Inhibitors of Glutaminase (GLS); AID 624170, 2012; Potency, µM (highest dose often 45.5 µM), inactives show at the highest dose activity change, negative = inhibition, usual class: inhibitors; 0.21% of 410,000 active; GLS enzymatic activity, qHTS titration; Glutaminase kidney isoform, mitochondrial (Homo sapiens), O94925
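Human kidney-isoform GLS in 45 mM KH2PO4 pH 8.2, 0.02% Tween-20, with compound, started with 1mM L-Glutamine (added stock). Glutamate oxidase/HRP/Amplex red coupled fluorescence read at start and after 30 min at RT.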
TrxR1 substrate = qHTS Assay for Substrates of Mammalian Selenoprotein Thioredoxin Reductase 1 (TrxR1): qHTS; Thioredoxin reductase 1, cytoplasmic (Rattus norvegicus), O89049; purified TrxR1 substrate turnover, NADPH consumption readout; Potency, µM (titrated, usually from 114 µM), for inactives: at the highest dose activity change, negative = substrate turnover; 0.01% of 390,000 active; AID 588456, 2011; also: nearly all actives have a fitted effect of over 50% in size
Target sequence (O89049 whole entry, looked up): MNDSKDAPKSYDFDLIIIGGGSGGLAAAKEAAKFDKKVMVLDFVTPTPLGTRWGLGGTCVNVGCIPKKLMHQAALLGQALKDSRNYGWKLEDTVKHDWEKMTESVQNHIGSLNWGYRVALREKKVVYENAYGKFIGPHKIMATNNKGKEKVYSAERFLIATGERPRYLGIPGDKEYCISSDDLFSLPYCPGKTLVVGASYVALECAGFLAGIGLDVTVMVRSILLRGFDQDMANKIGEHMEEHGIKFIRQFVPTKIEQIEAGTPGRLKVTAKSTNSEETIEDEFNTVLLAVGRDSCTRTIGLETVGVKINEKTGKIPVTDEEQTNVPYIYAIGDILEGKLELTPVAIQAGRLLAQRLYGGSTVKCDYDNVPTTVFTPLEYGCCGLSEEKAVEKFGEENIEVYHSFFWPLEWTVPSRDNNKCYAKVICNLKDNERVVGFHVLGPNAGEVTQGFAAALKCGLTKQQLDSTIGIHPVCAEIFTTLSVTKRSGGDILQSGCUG
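Rat TrxR1, dispensed at 90 nM, was prereduced with 400 uM NADPH (final) for 5 min at ~22 deg C, then incubated with compound 15 min before 400 uM selenite. A first-read NADPH fluorescence drop versus no-compound background flagged substrates.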
rTrxR1 inhibitor = qHTS Assay for Inhibitors of Mammalian Selenoprotein Thioredoxin Reductase 1 (TrxR1): qHTS; Thioredoxin reductase 1, cytoplasmic (Rattus norvegicus), O89049; recombinant rTrxR1, NADPH fluorescence consumption, selenite substrate; Potency, µM (titrated, usually from 114 µM), without a hit: at the top dose activity change, negative = inhibition, most hits filed as inhibitors; 1% of 390,000 active; also: nearly all actives have a fitted effect of over 65% in size
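Rat TrxR1 (90 nM in the dispensed reagent) was pre-reduced with 400 uM NADPH for 5 min at room temperature, then incubated with compound for 15 min. After 400 uM selenite was added, NADPH fluorescence (Ex 340/Em 450 nm) was followed for 8 min.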
* = called active by the depositor; ? = inconclusive; / = not tested or not shown; [ ] = another dose, or the depositor's remark. Calls follow the shape of the dose curve; as a rule, active = well fitted curve in the direction sought with a large enough effect; inconclusive = small, poorly fitted or top-dose-only effect, or another doubt; inactive = no such curve, though single readings can be large; an effect the other way counts as inactive or inconclusive. Unless noted, % is scaled to controls: 0 for no effect and ±100 for the full control effect; potency is read from the fitted curve at half-maximal effect.

SMILES	VDR inh	GCN5L2 inh	Sfp PPTase inh	GLS inhibitor	TrxR1 substrate	rTrxR1 inhibitor
COc1ccc(/C=N/c2sc3c(c2C#N)CCN(Cc2ccccc2)C3)c(O)c1	/	17.2%	15.0%	/	/	/
CCc1ccccc1NC(=O)NNC(=O)CCc1ccc(OC)cc1	11.1%	-1.2%	25.9%	67.5%	4.9%	34.7%
CCOc1cc(CNC2CCCC2)cc(Cl)c1OCc1ccc(F)cc1	1.3%	?	39.8µM*	9.4%	9.1%	18.3%
CC(C)c1ccc2c(c1)CC[C@@H]1[C@@](C)(CN)CCC[C@]21C	/	/	-8.2%	/	/	/
Cc1ccc(-c2csc3nc(C)n(-n4cccc4)c(=O)c23)o1	9.8%	-4.4%	56.2µM*	6.6%	4.6%	?
C=C1C(=O)O[C@@H]2[C@@H]1CC/C(C)=C\CC[C@@]1(C)O[C@H]21	?	5.3%[21.4 µM]	20.8%	-1.7%	/	/
O=[N+]([O-])c1ccc(-n2nnnc2-c2ccccc2)c([N+](=O)[O-])c1	-21.1%	-4.3%	9.8%	4.5%	-2.7%	?
CCNC(=S)NNC(=O)c1cc(C)on1	7.9%	?	56.2µM*	16.0%	-0.6%	-24.6%
CC1OC(O[C@H]2CC[C@]3(C)C4C=C[C@]56OC[C@@]7(CC[C@@H](C)[C@H](C)C75)[C@H](O)C[C@@]6(C)[C@]4(C)CC[C@H]3C2(C)C)C(OC2OC(CO)C(O)C(O)C2OC2OCC(O)C(O)C2O)C(O)C1O (stereo partly drawn)	/	-19.9%	89.1µM*	/	/	/
CCOc1cc(N2CCOCC2)c(OCC)cc1NC(=O)CN1CCc2ccccc2C1	6.3%	-3.2%	44.7µM*	16.7%	-1.4%	11.4%
Cc1cccc2c(=O)cc(C(F)(F)F)[nH]c12	-0.4%	0.6%	8.1%	-2.6%	5.3%	22.6%
C=CCCC(=O)N1C[C@H]2CON(C)[C@H]2C[C@H]1c1cccc(Br)c1	8.6%	/	/	5.3%	1.2%	6.7%
COc1ccc(C(=O)CC(=O)c2ccc(C(C)(C)C)cc2)cc1	-15.8%	31.6µM*	13.5%	?	0.5%	30.3%
COc1ccc(CCNC(=O)c2ccc3nc(-c4ccco4)c(-c4ccco4)nc3c2)cc1OC	79.4µM*	?	10µM*	-14.5%	-4.2%	2.51µM*
CN1CCN(C(=S)c2ccc(-c3cc(Cl)ccc3Cl)o2)CC1	-29.3%	-6.1%	?	-4.5%	-7.0%	-4.6%
CC/C(=C/c1sc2ccc(C)cc2[n+]1CCCS(=O)(=O)[O-])SC	-10.6%	-12.5%	50.1µM*	-0.5%	-13.1%[57.1 µM]	-8.9%[57.1 µM]
C/C(=N\NC(=S)Nc1ccc(F)cc1)C1CC1	11.9%	4.1%	44.7µM*	-16.1%	-6.7%	-17.9%
Cc1ccc(C)c2[nH]c(=O)c(C(c3nnnn3CCc3ccccc3)N3CCOCC3)cc12 (stereo not drawn)	16.6%	0.9%	7.2%	4.1%	21.4%	1.4%[11.4 µM]
CNC(=O)C1(C)CCN1C(=O)c1ccccc1CCc1ccccc1 (stereo not drawn)	/	/	/	-3.0%	/	/
CC(C)CCCC(C)CCCC(C)CCCCC(C)CCCC(C)CCCC(C)C (stereo not drawn)	-4.6%	-8.7%	22.9%	0.8%	/	/
O=C(CCCCCn1c(=O)c2sccc2n(Cc2ccc(Cl)cc2)c1=O)NCc1ccc2c(c1)OCO2	89.1µM*	1.6%	/	-7.8%	0.6%	8.6%
